Source: PubChem BioAssay
LmPK inh: qHTS Assay for Inhibitors of Leishmania Mexicana Pyruvate Kinase (LmPK); actives 0.37% (n = 290,000); AID 1721, 2009; Potency, µM (highest dose often 57.5 µM), for the others: at the top dose activity change, negative = inhibition, actives largely listed as inhibitors; Q27686; purified LmPK, Kinase-Glo ATP luminescence, 1 h; further: potency means the concentration at half of the fitted maximal effect; on the % scale 0 is the no-effect control and ±100 the full control effect
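Pyruvate kinase activity monitored as ATP production (luciferase luminescence). Conditions: 0.1 nM enzyme, 0.5 mM PEP, 0.1 mM ADP, 1 h, RT; normalized against uninhibited and no-enzyme wells.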
TbPYK inhibitor: qHTS of Trypanosoma Brucei Inhibitors | pyruvate kinase (Trypanosoma brucei), Q57TT1 | TbPYK enzyme, Kinase-Glo Plus ATP luminescence, 45 min | Potency, µM (top dose mostly 76.8 µM), for inactives: at the top dose activity, negative = inhibition, actives largely listed as inhibitors | actives 0.12% (n = 410,000) | AID 624173, 2012; further: potency means the concentration at half of the fitted maximal effect; on the % scale 0 is the no-effect control and ±100 the full control effect; nearly all actives have a fitted effect of over 50% in size
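Screened from lowest to highest concentration, compounds were pinned into TbPYK/substrate mixtures, and ADP (130 uM final) was added. Plates sat at room temperature for 45 min prior to Kinase-Glo Plus detection by luminescence.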
Cycloheximide cs: Cycloheximide Counterscreen for Small Molecule Inhibitors of Shiga Toxin | cell reporter, cycloheximide protein synthesis inhibition counterscreen | max response, % | actives 12% (n = 300,000) | AID 2314, 2010; in the data active means max response mostly above about 13%, no sharp cut-off; inactive means mostly below about 14%; further: read at 38.3 µM for the half of the compounds with a filed dose; 0% is about no effect
FBPA Giardia inh: qHTS Assay for Inhibitors of Fructose-1,6-bisphosphate Aldolase from Giardia Lamblia; purified Giardia FBPA; Potency, µM (series often up to 59.6 µM), inactives show top-dose activity, negative = inhibition, actives largely listed as inhibitors; actives 0.71% (n = 290,000); AID 2451, 2010; further: potency means the concentration at half of the fitted maximal effect; on the % scale 0 is the no-effect control and ±100 the full control effect; nearly all actives have a fitted effect of over 55% in size
Target sequence (A8B2U2 whole entry, looked up): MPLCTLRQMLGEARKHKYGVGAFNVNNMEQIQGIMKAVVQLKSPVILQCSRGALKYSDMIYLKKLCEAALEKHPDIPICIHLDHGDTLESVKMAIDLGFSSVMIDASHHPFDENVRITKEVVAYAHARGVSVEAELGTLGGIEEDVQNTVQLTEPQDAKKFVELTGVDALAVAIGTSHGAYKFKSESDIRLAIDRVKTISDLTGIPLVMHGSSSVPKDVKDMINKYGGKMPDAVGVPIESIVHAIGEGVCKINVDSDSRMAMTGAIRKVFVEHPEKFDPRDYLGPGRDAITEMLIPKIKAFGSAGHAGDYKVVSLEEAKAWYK
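40 nM FBPA preincubated 10 min at RT with compound (up to 57.5 uM final), then substrate plus GAPDH/TPI/NAD/arsenate coupling and diaphorase/resazurin added. Fluorescence read after 20 min at RT, 525/598 nm.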
Shiga toxin inh: A qHTS for Small Molecule Inhibitors of Shiga Toxin; Vero cells, Shiga toxin protein synthesis inhibition reporter; inhibition, % at 38.7 µM; actives 9.2% (n = 290,000); AID 2315, 2010; in the data active means inhibition mostly above about 28%, no sharp cut-off; inactive means mostly below about 43%; further: 0% is about no effect
RE007 growth inh: qHTS Assay for Inhibitors of the HIV-1 protein Vpr. Potency, µM (doses to about 92.2 µM), inactives show at the top dose activity change, negative = less growth, usual class: inhibitors. S. pombe RE007 Vpr strain, BacTiter-Glo ATP luminescence, 24 h. AID 651644, 2012. actives 0.21% (n = 360,000); active means well fitted falling curve with a large enough effect; further: potency means the concentration at half of the fitted maximal effect; on the % scale 0 is the no-effect control and ±100 the full control effect; nearly all actives have a fitted effect of over 50% in size
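Fission yeast RE007 carrying one integrated HIV-1 vpr copy, seeded at OD 0.01 in PMG+AL medium with 23 nL pinned compound. Grown 24 h at 30 degrees; viability read by BacTiter-Glo luminescence after 5 min.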
An asterisk follows results filed as active; ? = inconclusive; nt = no result shown; + = active, no number; [ ] = another dose, or the depositor's remark. Only a selection was taken, and hits are over-represented in it overall. Unless noted, the call rests on the fitted dose curve; in most records, active means well fitted curve in the direction sought with a large enough effect; inconclusive means small, poorly fitted or top-dose-only effect, or another doubt; inactive means no such curve, though single readings can be large; an effect the other way counts as inactive or inconclusive.

SMILES | LmPK inh | TbPYK inhibitor | Cycloheximide cs | FBPA Giardia inh | Shiga toxin inh | RE007 growth inh
COc1ccc(-c2nnc(SCC(=O)NC3CCCC3)nc2-c2ccc(OC)c(OC)c2)cc1OC | nt | -13% | nt | nt | nt | nt
Cc1c(C(=O)N(C)C)sc2c1c(=O)n(-c1ccccc1C(F)(F)F)c(=O)n2Cc1ccccc1C#N | nt | 3% | nt | nt | nt | nt
N=C1C(c2ccccc2)=C(O)CN1c1cccc(O)c1 | 2% | 4% | 3 | 4% | 13 | -4%
CC(Sc1ccccc1)C(=O)NCCc1ccccc1 (configuration not stated) | -2% | -1% | 24* | 10% | 32* | 4%
Cc1nc2ccccc2c(=O)n1Cc1ccco1 | 6% | 1% | 0 | 5% | -9 | -1%
Cc1ccc2oc(=O)n(CCNC(=O)Nc3ccc(Cl)cc3)c2c1 | nt | 0% | nt | nt | nt | nt
Cc1ccc(-c2nc(CSCC(=O)N3CCCC3)c(C)o2)cc1 | -8% | nt | 13 | -5% | 37 | -5%[3.69 µM]
CCCCC(=O)Nc1nc(C)c(C(C)=O)s1 | 2% | 5% | -3 | 0% | -7 | 12%
CC1CCCN(C(=O)CNS(=O)(=O)c2cccs2)C1 (configuration not stated) | -1% | -3% | 27* | 4% | 54 | 9%
O=C(c1nc2ccccc2s1)N1CCN(c2ccccn2)CC1 | -4% | 33% | 21* | 2% | 29* | ?
O=C(COc1cccnc1[N+](=O)[O-])Nc1c(Cl)cccc1Cl | nt | 1% | nt | nt | nt | 18%
Cn1c(=O)c2c(ncn2CC(=O)Nc2cc(Cl)cc(Cl)c2)n(C)c1=O | nt | 1% | nt | nt | nt | nt
CCOC(=O)N1CCN(C(=O)c2cc(COc3ccc(F)cc3F)on2)CC1 | -7% | -3% | 49* | nt | 88* | 18%
Cc1occc1C(=O)Nc1ccccc1NC(=O)c1ccoc1C | nt | -9% | nt | nt | nt | -5%
CC(C)Oc1ccc(CNC(=O)c2ccc3c(c2)N(Cc2ccc(F)cc2)CCS3)cc1 | nt | 1% | nt | nt | nt | nt
Oc1ccc(C=Nc2ccccc2-c2nc3ccccc3[nH]2)cc1 | -3% | 1% | 70* | -15% | 92* | 0%
COc1cccc(-c2nnc(NC(=O)C(C)C)o2)c1 | 3% | 2% | 9 | -12% | 56 | 15%
N#CC(C#N)=NNc1ccc(OC(F)(F)F)cc1 | nt | nt | 44* | 13% | 60* | nt
CCOC(=O)N1CCc2c(sc3c2c(=O)n(-c2ccc(Cl)cc2)c(=O)n3CC(=O)Nc2ccccc2)C1 | nt | -7% | nt | nt | nt | nt
COc1ccc(-n2nc([N+](=O)[O-])c(=NCCC3=CCCCC3)n2O)cc1 | 0% | -1% | 32* | -8% | 46 | 6%
C=CC(C)n1c(Br)nc2c1c(=O)[nH]c(=O)n2C (configuration not stated) | 2% | -1% | -5 | -1% | -10 | 8%
Nc1ccc(-c2cc3ccccc3oc2=O)cc1 | 5% | -4% | -6 | -1% | -14 | -21%
COC(=O)C/C=C\[C@@H](C)[C@@H](/C=N\O[C@@H](C)CN1CCCCc2nc(C)c(C)cc21)NS(=O)(=O)c1ccc(C)cc1 | nt | nt | nt | 1%[12.9 µM] | nt | nt
COc1ccc(C2=C/C(=C\c3ccc(OC(C)=O)cc3)C(=O)O2)cc1 | 5% | -7% | 40* | 4% | 87* | -29%
Cc1ccc(NC(=O)c2cccc(NC(=O)N3CCSc4ncccc43)c2)cc1F | nt | -1%[15.4 µM] | nt | nt | nt | nt
SMILES | LmPK inh | TbPYK inhibitor | Cycloheximide cs | FBPA Giardia inh | Shiga toxin inh | RE007 growth inh
Cc1ccccc1/C=N/Nc1nc2ccccc2[nH]1 | 2% | 2% | 49* | -14% | 76* | -27%
O=C(/C=C/c1ccccc1)Nc1cccnc1Oc1ccccc1F | 4% | 5% | 62* | -2% | 76* | 5%
Cc1cc(OCc2cc(C(=O)N(C)CCc3cnn(C)c3)no2)cc(C)c1Cl | -1% | -3% | 39* | 2% | 70* | -1%
COc1ccc(Nc2nc(N)c([N+](=O)[O-])c(N3CCCC3)n2)cc1 | 1% | -8% | 17* | -2% | -9 | 17%
CCN1CCCC1CNC(=O)C(=O)Nc1ccccc1 (configuration not stated) | -7% | -1% | 29* | -5% | 86* | -28%
O=C1C(I)=CC(=C(c2cc(I)c(O)c(I)c2)c2ccccc2C(=O)O)C=C1I | nt | 0% | nt | nt | nt | nt
COc1cc(NC(=O)CCc2nc(-c3cccs3)no2)cc(OC)c1OC | -1% | -2% | -1 | -1% | 16 | -11%
COC(=O)N1CCC2(CC1)CCN(C(c1ccccc1)c1ccccc1)CC2 | nt | -5% | nt | 7% | nt | nt
CCOc1ncccc1C(=O)OCC(=O)c1ccc(OC)c(OC)c1 | 1% | -7% | 14 | 3% | -1 | 4%
Cc1cc(C(=O)COc2cccnc2[N+](=O)[O-])c(C)n1Cc1cccs1 | 1% | -13% | 43* | -20% | 147* | -12%
O=C(CCCCCn1c(=O)[nH]c2ccsc2c1=O)NCc1ccccc1 | nt | -12% | nt | nt | nt | nt
Cc1nc(CNC(=O)c2ccccc2OC2CCN(S(C)(=O)=O)CC2)cs1 | 1% | -18% | 12 | -1% | 15 | 30%
CC1CCCN(C(=O)CNC(=O)c2ccco2)C1 (configuration not stated) | -5% | 4% | 33* | nt | 53* | 18%
CCOc1ccccc1C1CC(=O)Nc2c1c(=O)n(C)c1ncnn21 (configuration not stated) | nt | 0% | nt | nt | nt | nt
Cc1ccc(OCc2cc(C(=O)N(C)Cc3cnn(C)c3)no2)cc1C | nt | 4% | nt | nt | nt | 4%
Cc1ccc(NC(=O)CCSc2ccccc2)c(C)c1 | 1% | nt | 24* | 1% | 55* | nt
CCc1ccc(NC(=S)N2CCN(C)CC2)cc1 | 0% | -3% | 25* | 4% | 61 | -2%
COc1cccc(C(=O)NNC(=O)Cc2ccc(Cl)cc2)c1 | -3% | 7% | -2 | 6% | -14 | 18%
CN(C(=O)C1CCOC1)c1nnc(-c2cnccn2)s1 (configuration not stated) | 0% | 7% | 16* | -2% | 19 | -10%
COc1cccc2c1OCC(C(=O)Nc1nccs1)=C2 | -1% | 1% | 41* | 6% | 108* | 7%
NC(=O)c1c(NC(=O)c2ccc(F)cc2Cl)sc2c1CCC2 | -1% | 0% | 25* | 8% | 31* | 8%
CC(=O)Nc1ccc(NC(=O)c2nc(S(=O)(=O)Cc3ccccc3)ncc2Cl)cc1 | -9% | -12% | 37* | nt | 94* | -1%
CCC1=NN2C(=N)/C(=C/c3ccc(OS(=O)(=O)c4ccccc4)cc3)C(=O)N=C2S1 | -5% | 4% | 12 | -1% | 18 | -3%
CC(=O)Nc1ccc2c(c1)ncn2-c1ccc(C)cc1 | -17% | 4% | 42* | 4% | 99* | 0%
